Screens from PubChem BioAssay.
HIF act – HIF pathway transcriptional activation. U2OS HRE-luciferase reporter, luminescence; normalized: DMSO 0%, desferrioxamine 100%. activation, % at 7.5 µM (by protocol). 300,000 compounds, 0.32% hits. AID 1910;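 active means mean activation of at least 10% of the iron chelator positive control signal, with at least half of replicates also reaching 10%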
Jurkat NFkB inh – inhibitors of the PMA/ionomycin-induced NF-kB reporter in Jurkat cells; 330,000 compounds, 0.53% hits; AID 435003; inhibition, % at 4 µM; PMA/ionomycin-induced NF-kB luciferase reporter, luminescence; in the data active means inhibition above about 50%
F508del corr – CFTR F508del correction in bronchial cells; CFBE cells, YFP halide quenching; stimulated with forskolin plus potentiator P3; % fluorescence drop versus neutral controls; 350,000 compounds, 0.36% hits; activity (quench increase), % at 7.58 µM;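 active means mean added fluorescence quench of at least 8% versus neutral control, with both replicates also reaching 8%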;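 further: cells transiently co-express mutant CFTR-F508del with the halide-sensitive YFP; corrector assay measuring rescue of mutant channel to the surface after 24 h compound exposure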
697 NFkB inh – inhibitors of the PMA/ionomycin-induced NF-kB reporter in 697 B cells; 697 B-cell NF-kB luciferase reporter, 16 h; 330,000 compounds, 0.33% hits; inhibition, % at 4 µM; AID 435022; in the data active means inhibition above about 35%
697 NFkB conf – lowers PMA/ionomycin-induced NF-kB signal in 697 B cells | AID 449746 | 2,000 compounds, 35% hits | shares compounds with 697 NFkB inh | 697 B-cell NF-kB luciferase, 16 h | inhibition, % at 4 µM; in the data active means inhibition mostly above about 28%, no sharp cut-off; inactive means mostly below about 22%
* marks the source's active call; other numbers are inactive results; i = inactive; nt = not tested or not shown. The list is not random: actives were taken first. Their share in the collection is about 0.93%.

SMILES	HIF act	Jurkat NFkB inh	F508del corr	697 NFkB inh	697 NFkB conf
Cc1cc(C)c(C#N)c(SCc2nnc(-c3ccccc3)o2)n1	-3	28	nt	-362	-47
Cn1ncc2c(Nc3ccc(-c4ccccc4)cc3)ncnc21	2	-110	nt	-436	-450
Cc1cc(C(=O)Cn2nnc3ccccc3c2=O)c(C)n1-c1ccccc1F	0	-118	nt	i	i
Cc1noc(C)c1S(=O)(=O)N(C)C[C@@H]1OCCCC[C@@H](C)Oc2ccc(NC(=O)NC3CCCCC3)cc2C(=O)N([C@H](C)CO)C[C@@H]1C	nt	nt	0	nt	nt
O=C(Nc1ncc([N+](=O)[O-])s1)c1cccc([N+](=O)[O-])c1	2	-72	3	-450	-444
CCOc1ccc(N/C=C/C(=O)c2ccccc2)c([N+](=O)[O-])c1	-3	-111	-1	-328	-326
COc1ccc(/C=N/NC(=O)CCC(=O)Nc2ccccc2)cc1OC	0	-4	-3	16	nt
Cc1ccc(C(=O)Nc2cccc(C(F)(F)F)c2)cc1NC(=O)c1c[nH]c2cc(C(F)(F)F)ccc2c1=O	nt	-8	2	-25	nt
COC(=O)c1c(NC(=O)c2cccc([N+](=O)[O-])c2)sc(C(N)=O)c1C	0	16	2	39*	50*
CC(C)NC(=O)c1ccc2c(=O)n(CC3CCCO3)c(=S)[nH]c2c1 (stereo not drawn)	0	0	-2	36*	0
O=C(/C=C/Nc1ccccc1F)c1ccc(Br)cc1	0	nt	nt	nt	nt
C[C@@H]1CN([C@@H](C)CO)C(=O)c2cc(NC(=O)CCN3CCOCC3)ccc2O[C@H]1CN(C)S(=O)(=O)c1ccccc1	nt	nt	2	nt	nt
Cc1nn(-c2cccc(Cl)c2)c(Cl)c1/C=N/NC(=O)c1cccs1	1	-36	nt	-314	-24
COc1ccc(NC(=O)Nc2ccc3c(c2)C(=O)N([C@@H](C)CO)C[C@H](C)[C@H](CN(C)Cc2ccc(C(=O)O)cc2)OCCCC[C@@H](C)O3)cc1	nt	nt	1	nt	nt
CC(C)NC(=O)Nc1ccc2c(c1)C(=O)N([C@H](C)CO)C[C@H](C)[C@H](CN(C)Cc1ccc(-c3ccccc3)cc1)O2	nt	nt	-6	nt	nt
CO[C@H]1CN(C)C(=O)c2ccc(NC(=O)Nc3cc(F)ccc3F)cc2OC[C@H](C)N(C(=O)c2cnccn2)C[C@H]1C	nt	nt	0	nt	nt
CN1c2ccc(Br)cc2[C@H]2[C@H](CCN2C(=O)C2CCCCC2)[C@H]1CO	nt	nt	-1	nt	nt
Cc1c(CCO)c(=O)oc2n[nH]c(-c3ccccc3)c12	0	5	-3	35*	24*
c1ccc(CCNc2ncnc3ccccc23)cc1	2	37	6	49*	29*
Cc1noc(C)c1NC(=O)Nc1ccc2c(c1)C(=O)N([C@H](C)CO)C[C@@H](C)[C@H](CN(C)C(=O)Nc1cccc3ccccc13)OCCCC[C@H](C)O2	nt	nt	1	nt	nt
Cc1ccccc1-c1cc(C(=O)Nc2sc(C(=O)OC(C)C)c(C)c2C#N)c2ccccc2n1	0	16	nt	37*	43*
CCOC(=O)N1CCN(C(=O)Nc2ccc3nc(C)c(C)nc3c2)CC1	1	-4	nt	37*	8
C[C@H]1C=CC(=O)O[C@H]1c1ccccc1	-1	44	0	46*	9
C[C@@H]1CN([C@@H](C)CO)C(=O)Cc2cc(NS(=O)(=O)c3cccs3)ccc2O[C@@H]1CN(C)Cc1ccc(Oc2ccccc2)cc1	nt	nt	5	nt	nt
CCOC(=O)c1cn[nH]c1NC(=S)Nc1ccc(OC)cc1	-1	-128	0	-371	-199
SMILES	HIF act	Jurkat NFkB inh	F508del corr	697 NFkB inh	697 NFkB conf
CC(C)(CNC(=O)C1CCCN1C(=O)c1cccs1)N1CCOCC1 (stereo not drawn)	-1	-1	-3	57*	-7
CCn1c(=S)[nH]c2cc(S(=O)(=O)N3CCCCC3)ccc21	nt	3	1	36*	30*
Cn1nc(-c2ccc(Cl)cc2)c2cc(C(=O)N3CCCC3)sc21	nt	9	0	56*	43*
CCC(=O)N(C)C[C@@H]1Oc2cc(C#CC3CCCC3)ccc2S(=O)(=O)N([C@H](C)CO)C[C@@H]1C	nt	nt	-2	nt	nt
CCCCc1ccc(NC(=O)c2ccc(NS(C)(=O)=O)cc2)cc1	0	-14	-4	-76	nt
Cc1ccccc1S(=O)(=O)N1CC(=O)N2[C@H](CO)[C@@H](c3ccc(C#CCC(C)C)cc3)[C@@H]2C1	nt	nt	0	nt	nt
Cc1ccc(Sc2cc(NCCCO)c([N+](=O)[O-])c3nonc23)cc1	0	-9	-1	46*	44*
